Calls of active or inactive are those of the source. Rule for the calls: active = hit-call score of the fitted dose curve at least 0.9, where 1 is the maximum; inactive = score below 0.9.
Each molecule was assayed on cysteine-aspartic acid protease (CASP8), CASP8 (gene 841) (assay: LTEA_HepaRG_CASP8: Life Technologies and Expression Analysis (LTEA) Assay for cysteine-aspartic acid protease (CASP8) using HepaRG (AID 2283480)). Conditions: mRNA level, 48 h; actives raise or lower the signal.
Protocol: LTEA_HepaRG is a cell based, multiplexed-readout assay that uses HepaRG, a human liver cell line, with measurements taken at 48 hours after chemical dosing on a 96-well plate.LTEA_HepaRG_CASP8 is one of 102 assay component(s) measured in the LTEA HepaRG cell culture assay. It is a marker of Cell proliferation, survival, death.Data from the assay component LTEA_HepaRG_CASP8 was analyzed into 1 endpoint. This assay endpoint, LTEA_HepaRG_CASP8, was analyzed with bidirectional fitting relative to DMSO as the negative control and baseline of activity. Using a type of inducible reporter, measures of mRNA induction for gain or loss-of-signal activity can be used to understand regulation of transcription factor activity. To generalize the intended target to other relatable targets, this assay endpoint is annotated to the protease intended target family, where the subfamily is cysteine protease.
A total of 1060 chemcials from the ToxCast library were tested in eight-point concentration-response experiments. Cell culture and cytotoxicity assays were conducted at Thermo Fisher Scientific's Custom Services facility (Madison, WI). A single lot of human HepaRG cells (Thermo Fisher Scientific, Frederick, MD) was used for the cell culture experiments. 96-well format collagen type I coated plates of human HepaRG cells were prepared using established methods. Briefly, cryopreserved HepaRG cells were thawed, plated at a density of approximately 100,000 cells/well in HepaRG Thaw, Plate, and General Purpose media (HPRG770, Thermo Fisher Scientific), and incubated for 48 hours. 0.5% DMSO was selected as vehicle control to balance the requisite need of DMSO in HepaRG cultures to maintain differentiation (for example, baseline metabolism, proportions of hepatocytes vs. cholangiocytes), while enabling further hepatic receptor pathway activation (for example, PXR and CAR) in response to chemical exposure. 48 hours after plating, the culture medium was replaced with HepaRG Serum-Free Incudtion Media. Cells were exposed to each test chemical in duplicate and maintained in CO2 incubators for another 48 hours. Chemical plates were thawed to room temperature and 200x concentrations of treatment groups were prepared. 8-point conentration-reponse curves were made with the highest exposure at 100 uM, followed by half-log dilutions, all in 0.5% DMSO. Each test plate contained variouse controls, induction positive controls (1mM phenobarbital), cytotoxicity positive controls ([…] aflatoxin B1), vehicle controls (0.5% DMSO), and total lysis controls (0.5% DMSO). Cell morphology images were taken using an Essen IncuCyte FLR automated microscope, with six 96-well plates imaged in about 24 minutes. Images were captured and exported and JPEG files. Spent culture media was transfered to black-well plates for the LDH assay, and remaining media was sorted at -80 C for later use. Cells were treated with RLT buffer and frozen until shipped for gene expression analysis. Total RNA was isolated from the cell suspension in 75 uL of Buffer RLT (Qiagen, Germantown, MD 20874) by Quintiles/Expression Analysis (Durham, NC) using a custom isolation procedure. Total RNA from each plate well was transferred to a preamplification plate. Fluidigm's 96.96 Dynamic ArrayTM (Fluidigm, Amsterdam, the Netherlands) technology was used for gene expression analyses by quantitative reverse transcription polymerase chain reaction (qRT-PCR, performed by Quintiles/Expression Analysis, Durham, NC)89. Standard TaqManTM Assays (Applied Biosystems/ThermoFisher Scientific, Foster City, CA) were used to assess the expression of 93 genes selected based on their selectivity and sensitivity to important hepatic receptors known to be modulated by environmental chemicals; importance in human hepatocyte functionality; and hepatotoxicity. […]

| SMILES | AC50 | outcome |
| --- | --- | --- |
| OC(c1ccc(Cl)cc1)(c1ccc(Cl)cc1)C(Cl)(Cl)Cl | 50 µM (active) | – |
| Clc1nc(Cl)nc(Nc2ccccc2Cl)n1 | – | inactive |
| Cc1cc(C)nc(Nc2ccccc2)n1 | – | inactive |
| CCN(CC)C(=O)C(C)Oc1cccc2ccccc12 (stereo not given) | – | inactive |
| Cn1c(-c2ccccc2)cc(-c2ccccc2)[n+]1C | 89.2 µM (active) | – |
| COC(=O)c1c(C(F)F)nc(C(F)(F)F)c(C2=NCCS2)c1CC(C)C | – | inactive |
| CC(C)C1(C)N=C(c2ncccc2C(=O)O)NC1=O (stereo not given) | – | inactive |
| COP(=S)(OC)Oc1ccc([N+](=O)[O-])c(C)c1 | – | inactive |
| CCCCC(C#N)(Cn1cncn1)c1ccc(Cl)cc1 (stereo not given) | – | inactive |
| Nc1c(Cl)c(F)nc(OCC(=O)O)c1Cl | – | inactive |
| O=C(O)c1c(Cl)ccc2cc(Cl)cnc12 | – | inactive |
| COCc1cnc(C2=NC(C)(C(C)C)C(=O)N2)c(C(=O)O)c1 (stereo not given) | – | inactive |
| CCCC(=NOCC)C1=C(O)CC(CC(C)SCC)CC1=O (stereo not given) | – | inactive |
| N#Cc1c(Cl)cccc1Cl | – | inactive |
| O=c1n(Cl)c(=O)n(Cl)c(=O)n1Cl | – | inactive |
| COc1cc(OC)nc(NC(=O)NS(=O)(=O)c2ncccc2OCC(F)(F)F)n1 | – | inactive |
| CCSC(=O)N1CCCCCC1 | – | inactive |
| C=C(C)CN(CC)c1c([N+](=O)[O-])cc(C(F)(F)F)cc1[N+](=O)[O-] | – | inactive |
| Clc1cccc(C(Cl)(Cl)Cl)n1 | – | inactive |
| CC(C)N1C(=O)c2ccccc2NS1(=O)=O | – | inactive |

| SMILES | AC50 | outcome |
| --- | --- | --- |
| CO/N=C(/C1=NOCCO1)c1ccccc1Oc1ncnc(Oc2ccccc2Cl)c1F | – | inactive |
| O=C(Nc1ccccc1-c1ccc(Cl)cc1)c1cccnc1Cl | – | inactive |
| CC(C)NC(=O)N1CC(=O)N(c2cc(Cl)cc(Cl)c2)C1=O | – | inactive |
| O=P(O)(O)CCCl | – | inactive |
| COC(=O)N(C(=O)N1CO[C@@]2(C(=O)OC)Cc3cc(Cl)ccc3C2=N1)c1ccc(OC(F)(F)F)cc1 | – | inactive |
| COC(=O)NS(=O)(=O)c1ccc(N)cc1 | – | inactive |
| COc1ccc(-c2ccccc2)cc1NNC(=O)OC(C)C | – | inactive |
| CC(C)Oc1cccc(NC(=O)c2ccccc2C(F)(F)F)c1 | – | inactive |
| CC(C)Nc1nc(Cl)nc(NC(C)C)n1 | – | inactive |
| N#Cc1c[nH]cc1-c1cccc2c1OC(F)(F)O2 | – | inactive |
| COC(=O)NC(=S)Nc1ccccc1NC(=S)NC(=O)OC | – | inactive |
| Nc1cnn(-c2ccccc2)c(=O)c1Cl | – | inactive |
| CCNC(=O)NC(=O)C(C#N)=NOC | – | inactive |
| CN/C(=N\[N+](=O)[O-])NCc1cnc(Cl)s1 | – | inactive |
| CC(C)N1C(=O)N(c2ccccc2)CSC1=NC(C)(C)C | – | inactive |
| CCOc1nc(F)cc2nc(S(=O)(=O)Nc3c(Cl)cccc3Cl)nn12 | – | inactive |
| COP(=O)(OC)O/C(C)=C/C(=O)N(C)C | – | inactive |
| CCCN(CC)CC1COC2(CCC(C(C)(C)C)CC2)O1 (stereo not given) | – | inactive |
| CCOP(=S)(OCC)Oc1nc(Cl)n(C(C)C)n1 | – | inactive |
| CC1(C)CCC(=Cc2ccc(Cl)cc2)C1(O)Cn1cncn1 (stereo not given) | – | inactive |

From PubChem BioAssay (EPA / NIEHS)
